# Experimental data taken from PubChem BioAssay (NCATS).
# Values joined by “and” are separate entries in the source; they are usually repeats but may differ in a detail not shown here. Identical values can stand only once. Results filed as inconclusive are left out. Entries that show only a call come without a potency. Active and inactive are the calls of the source. Unless noted, calls follow the shape of the dose curve; as a rule, active = well fitted curve in the direction sought with a large enough effect; inconclusive = small, poorly fitted or top-dose-only effect, or another doubt; inactive = no such curve, though single readings can be large; an effect the other way counts as inactive or inconclusive.
# Key:
# [1] = biological target: Calcium and integrin-binding protein 1 (Homo sapiens) (UniProt Q99828); test: Primary qHTS for Identification of Calcium Integrin Binding Protein 1 (CIB1) Competitor (AID 1508620);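 also: GST tagged CIB1 binding a fluorescein labelled alphaIIb integrin peptide tracer; top concentration of the series differs between compounds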
# How it was run: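 CIB1-GST (1 uM final) and compound incubated 15 min at room temperature before adding FITC-alphaIIb peptide tracer (100 nM final). Competition for binding read by fluorescence polarization (ex 480, em 540) after another 15 min at room temperature.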
# [2] = Primary qHTS for small molecule stabilizers of the endoplasmic reticulum resident proteome: Secreted ER Calcium Modulated Protein (SERCaMP) assay (AID 1508630)
# How it was run: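 GLuc-SERCaMP-expressing SH-SY5Y cells, pretreated 16 h with compound, are challenged with thapsigargin to empty ER calcium stores; after 4 h, coelenterazine is added directly to the medium and luminescence is imaged.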
# [3] = biological target: Cytochrome P450 2D6 (Homo sapiens) (UniProt P10635); test: Cytochrome P450 family 2 subfamily D member 6 (CYP2D6) small molecule antagonists: luciferase biochemical (cell-free) qHTS assay (AID 1645840; active = well fitted curve in the direction sought with a large enough effect in the repeat runs; an effect the other way counts as inactive or inconclusive; also: nearly all actives have a fitted effect of over 55% in size; also: potency is read from the fitted curve at half-maximal effect)
# How it was run: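 P450-Glo luminescent screen: recombinant CYP2D6 enzyme–proluciferin substrate mix preincubated with compound 10 min at room temperature, then NADPH regeneration added for 1 h at room temperature. Detection reagent added for 20 min; luciferin light read as relative luminescence units.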
# [4] = biological target: Cytochrome P450 2C9 (Homo sapiens) (UniProt P11712); test: Cytochrome P450 family 2 subfamily C member 9 (CYP2C9) small molecule antagonists: luciferase biochemical (cell-free) qHTS assay (AID 1645842; active = well fitted curve in the direction sought with a large enough effect in the repeat runs; an effect the other way counts as inactive or inconclusive; also: nearly all actives have a fitted effect of over 55% in size; also: potency is read from the fitted curve at half-maximal effect)
# How it was run: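 Luminescence, after 20 min with luciferin detection reagent, reflected CYP2C9 turnover during a 1 h NADPH-driven reaction at 37C. Enzyme-substrate mix contained 0.4% bovine serum albumin and was preincubated with compound 10 min at room temperature.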
# [5] = biological target: N-terminal Xaa-Pro-Lys N-methyltransferase 1 (Homo sapiens) (UniProt Q9BV86); test: Confirmatory qHTS for Inhibitors of N-terminal methyltransferase 1 (NTMT1): MTaseGlo Assay (AID 1645874); also: potency is read from the fitted curve at half-maximal effect; nearly all actives have a fitted effect of over 65% in size
# How it was run: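 qHTS format: NTMT1 125 nM, SAM 100 uM, peptide SPKRIA 1 uM final; 15 min compound preincubation, 30 min reaction at room temperature. MTase-Glo luminescence.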
# [6] = Primary qHTS for inhibitors of nuclear receptor binding SET domain protein 2 (NSD2) in an isogenic RCH-ACV NSD2 p.E1099K mutant (9B) (AID 1645876); also: nearly all actives have a fitted effect of over 70% in size; also: potency is read from the fitted curve at half-maximal effect
# [7] = Primary qHTS for inhibitors of nuclear receptor binding SET domain protein 2 (NSD2) in an RCH-ACV wild type WT cells (2C) (AID 1645877); also: nearly all actives have a fitted effect of over 70% in size; also: potency is read from the fitted curve at half-maximal effect
# [8] = Counterscreen qHTS for small molecule stabilizers of the endoplasmic reticulum resident proteome: GLuc-NoTag assay (AID 1508627);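 also: SH-SY5Y cells given compound then 100 nM thapsigargin to empty ER calcium; series mostly up to about 76 µM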
# How it was run: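 Luminescence of Gaussia luciferase secreted into the medium (coelenterazine, 0.07x final, unlysed cells) was the read-out. Human SH-SY5Y neuroblastoma cells constitutively secreting untagged GLuc received compound for 19 h, then 100 nM thapsigargin for 4 h.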
# [9] = Confirmatory qHTS for small molecule stabilizers of the endoplasmic reticulum resident proteome: Secreted ER Calcium Modulated Protein (SERCaMP) assay (AID 1508628); also: series mostly up to about 76 µM; nearly all actives have a fitted effect of over 40% in size
# How it was run: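 SH-SY5Y cells stably expressing GLuc-SERCaMP, treated 16 h with compound (primary 1.53, 7.67, 38.3 uM; confirmation 11 concentrations, up to 76.6 uM), then 100 nM thapsigargin for 4 h. Secreted Gaussia luciferase in medium read by coelenterazine luminescence.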
# [10] = Cell Viability qHTS for small molecule stabilizers of the endoplasmic reticulum resident proteome (AID 1508629); conditions: cell viability counter-screen, 100 nM thapsigargin for final 4 h;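 also: human SH-SY5Y neuroblastoma cells carrying the GLuc-SERCaMP reporter; compound exposure about 46 h in total before the viability read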
# [11] = A High-Content qHTS Against Drug Library for the Identification of Small Molecules that Inhibit DYT1 Early Onset Primary Dystonia-Associated Cell Pathology (AID 1645839; calls by dose curve; also: series mostly up to about 46 µM)
# How it was run: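 In this high-content image screen, delE TorsinA mislocalization in inducible Flp-In 293 cells is scored as %pathology, with cell count serving as the counterscreen. Compound exposure lasts 48 h under tetracycline induction in reduced-serum medium.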
# [12] = biological target: Cytochrome P450 3A4 (Homo sapiens) (UniProt P08684); test: Cytochrome P450 family 3 subfamily A member 4 (CYP3A4) small molecule antagonists: luciferase qHTS assay (AID 1645841; active = well fitted curve in the direction sought with a large enough effect in the repeat runs; an effect the other way counts as inactive or inconclusive; also: nearly all actives have a fitted effect of over 45% in size)
# How it was run: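 Luminescent CYP3A4 activity readout: compounds plus enzyme-substrate mix 10 min at room temperature, reaction started with NADPH regenerating system for 1 h, stopped with detection reagent, read after 20 min. Ketoconazole served as control.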
# [13] = biological target: Catechol O-methyltransferase (Homo sapiens) (UniProt P21964); test: Confirmatory Screen for Target Class Profiling of Small Molecule Inhibitors of Methyltransferases (AID 1745852); conditions: MTase-Glo luminescence, SAH detection, recombinant enzyme; measured here: COMT max response; stronger effect = lower value
# Catechol O-methyltransferase (Homo sapiens), sequence (P21964 whole entry, looked up): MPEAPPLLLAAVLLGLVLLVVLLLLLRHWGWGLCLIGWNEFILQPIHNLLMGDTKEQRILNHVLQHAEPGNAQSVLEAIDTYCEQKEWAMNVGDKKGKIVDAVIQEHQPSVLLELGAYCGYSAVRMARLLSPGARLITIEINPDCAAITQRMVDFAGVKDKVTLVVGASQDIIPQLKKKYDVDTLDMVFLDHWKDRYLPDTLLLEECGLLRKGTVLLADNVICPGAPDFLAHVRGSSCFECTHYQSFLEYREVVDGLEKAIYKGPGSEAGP
# Calcium and integrin-binding protein 1 (Homo sapiens), sequence (Q99828 whole entry, looked up): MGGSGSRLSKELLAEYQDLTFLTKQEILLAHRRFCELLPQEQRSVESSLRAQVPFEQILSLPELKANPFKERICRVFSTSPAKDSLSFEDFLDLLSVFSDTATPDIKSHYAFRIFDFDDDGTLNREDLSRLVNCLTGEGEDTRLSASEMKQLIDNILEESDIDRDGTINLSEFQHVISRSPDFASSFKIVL
# Cytochrome P450 2D6 (Homo sapiens), sequence (P10635 whole entry, looked up): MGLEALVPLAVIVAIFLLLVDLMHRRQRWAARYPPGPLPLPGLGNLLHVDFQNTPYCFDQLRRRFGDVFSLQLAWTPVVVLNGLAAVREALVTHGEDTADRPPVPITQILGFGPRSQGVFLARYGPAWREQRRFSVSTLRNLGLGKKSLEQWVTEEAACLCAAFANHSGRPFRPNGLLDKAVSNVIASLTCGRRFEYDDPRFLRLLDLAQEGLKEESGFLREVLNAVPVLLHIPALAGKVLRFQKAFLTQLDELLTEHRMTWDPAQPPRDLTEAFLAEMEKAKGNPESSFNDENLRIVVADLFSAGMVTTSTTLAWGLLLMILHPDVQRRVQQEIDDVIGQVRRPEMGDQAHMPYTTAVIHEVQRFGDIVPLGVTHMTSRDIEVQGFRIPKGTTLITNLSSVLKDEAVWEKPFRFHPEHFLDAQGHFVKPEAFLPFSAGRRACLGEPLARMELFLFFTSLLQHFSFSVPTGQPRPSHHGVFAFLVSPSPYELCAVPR
# Cytochrome P450 2C9 (Homo sapiens), sequence (P11712 whole entry, looked up): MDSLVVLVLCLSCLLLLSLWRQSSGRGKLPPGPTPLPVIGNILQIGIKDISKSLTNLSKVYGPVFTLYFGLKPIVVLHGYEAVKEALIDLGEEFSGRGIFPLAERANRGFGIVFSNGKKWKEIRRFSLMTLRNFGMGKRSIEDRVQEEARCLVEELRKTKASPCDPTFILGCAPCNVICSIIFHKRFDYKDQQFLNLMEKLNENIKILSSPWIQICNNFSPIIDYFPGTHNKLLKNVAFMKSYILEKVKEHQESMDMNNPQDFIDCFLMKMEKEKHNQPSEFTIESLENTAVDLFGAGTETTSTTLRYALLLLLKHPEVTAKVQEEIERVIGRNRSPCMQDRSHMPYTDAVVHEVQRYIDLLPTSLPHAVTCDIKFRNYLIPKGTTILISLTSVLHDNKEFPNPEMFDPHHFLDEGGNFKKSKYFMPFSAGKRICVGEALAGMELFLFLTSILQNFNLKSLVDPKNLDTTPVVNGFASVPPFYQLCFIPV
# N-terminal Xaa-Pro-Lys N-methyltransferase 1 (Homo sapiens), sequence (Q9BV86 whole entry, looked up): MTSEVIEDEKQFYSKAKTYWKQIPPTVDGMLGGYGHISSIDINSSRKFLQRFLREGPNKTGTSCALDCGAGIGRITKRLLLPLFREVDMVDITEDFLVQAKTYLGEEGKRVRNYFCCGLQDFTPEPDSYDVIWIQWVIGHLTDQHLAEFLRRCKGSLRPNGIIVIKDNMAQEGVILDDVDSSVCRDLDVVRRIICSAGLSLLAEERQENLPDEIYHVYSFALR
# Cytochrome P450 3A4 (Homo sapiens), sequence (P08684 whole entry, looked up): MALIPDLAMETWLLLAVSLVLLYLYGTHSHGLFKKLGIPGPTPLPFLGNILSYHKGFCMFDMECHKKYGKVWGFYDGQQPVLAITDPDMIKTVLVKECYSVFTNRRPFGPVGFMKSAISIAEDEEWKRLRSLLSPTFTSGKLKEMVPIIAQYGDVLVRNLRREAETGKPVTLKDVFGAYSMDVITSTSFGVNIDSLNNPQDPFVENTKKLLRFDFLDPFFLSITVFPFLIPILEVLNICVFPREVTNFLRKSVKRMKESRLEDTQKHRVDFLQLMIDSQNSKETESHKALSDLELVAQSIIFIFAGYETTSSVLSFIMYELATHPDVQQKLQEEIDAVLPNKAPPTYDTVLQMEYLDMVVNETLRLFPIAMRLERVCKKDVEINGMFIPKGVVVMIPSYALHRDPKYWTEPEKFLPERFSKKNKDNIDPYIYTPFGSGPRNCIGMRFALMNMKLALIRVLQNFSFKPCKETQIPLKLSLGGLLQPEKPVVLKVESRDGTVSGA
structure (smiles),measurement,setting,value
CCOc1cc2ncc(C#N)c(Nc3ccc(F)c(Cl)c3)c2cc1NC(=O)C=CCN(C)C,outcome,[1],inactive
same,Potency,[2],inactive
COc1cc(=C2C=c3ccccc3=N2)[nH]c1=Cc1[nH]c(C)cc1C,outcome,[1],inactive
same,Potency,[2],inactive
Cc1cc(Nc2cc(CN3CCOCC3)c3nc(C)c(Cc4ccc(Cl)cc4F)n3n2)n[nH]1,outcome,[1],inactive
same,Potency,[2],inactive
same,Potency,[3],23.9 µM (active)
same,Potency,[4],12 µM (active)
same,Potency,[5],20.5 µM (active)
same,Potency,[6],3.26 µM (active) and 1.86 µM (active)
same,Potency,[7],2.59 µM (active) and 1.18 µM (active)
Cn1c2ccccc2c2c3c(c4c5ccccc5n(CCC#N)c4c21)CNC3=O,outcome,[1],inactive
same,Potency,[2],inactive
CC(=O)SC[C@@H](C)C(=O)N1CCC[C@H]1C(=O)N[C@@H](Cc1ccccc1)C(=O)O,outcome,[1],inactive
same,Potency,[8],inactive
same,outcome,[9],inactive
same,max response,[10],10.6% (inactive)
same,Potency,[2],inactive
same,Potency,[11],inactive
same,Potency,[3],inactive
same,Potency,[6],inactive
same,Potency,[7],inactive
COC(=O)C[C@](O)(CCCC(C)(C)O)C(=O)O[C@@H]1C(OC)=C[C@]23CCCN2CCc2cc4c(cc2[C@H]13)OCO4,outcome,[1],inactive
same,Potency,[2],inactive
C1=CCOCc2cc(ccc2OCCN2CCCC2)Nc2nccc(n2)-c2cccc(c2)OCC1,outcome,[1],inactive
same,Potency,[2],inactive
CC(C)c1noc(N2CCC(COc3ccc(-c4ccc(S(C)(=O)=O)cc4)nc3)CC2)n1,outcome,[1],inactive
same,Potency,[2],inactive
same,Potency,[3],inactive
CC=CC1=C(C(=O)O)N2C(=O)[C@H](NC(=O)[C@H](N)c3ccc(O)cc3)[C@@H]2SC1,outcome,[1],inactive
same,Potency,[2],inactive
COc1cc2ncnc(Nc3ccc(F)c(Cl)c3)c2cc1NC(=O)C=CCN1CCCCC1,outcome,[1],inactive
same,Potency,[2],inactive
COc1c(OCCCN2CCOCC2)ccc2c3n(c(=NC(=O)c4cnc(N)nc4)nc12)CCN3,outcome,[1],inactive
same,Potency,[2],inactive
same,Potency,[3],inactive
same,outcome,[12],inactive
same,Potency,[4],inactive
same,Potency,[6],9.4 nM (active) and 24.1 nM (active)
same,Potency,[7],8.4 nM (active) and 60.5 nM (active)
C[C@@H](Oc1cc(-c2cnn(C3CCNCC3)c2)cnc1N)c1c(Cl)ccc(F)c1Cl,outcome,[1],inactive
same,Potency,[2],inactive
same,Potency,[3],21.3 µM (active) and 13.5 µM (active)
same,Potency,[4],1.69 µM (active)
same,Potency,[5],39.8 µM (active)
same,Potency,[6],1.45 µM (active) and 1.83 µM (active) and 1.48 µM (active)
same,Potency,[7],1.15 µM (active) and 1.29 µM (active) and 1.05 µM (active)
same,activity,[13],-38.2% and -62.1%
COc1ccc(C=Cc2cc(OC)c(OC)c(OC)c2)cc1O,outcome,[1],inactive
same,Potency,[2],inactive
CC(C)=CCCC(C)=CCCC(C)=CCSc1ccccc1C(=O)O,outcome,[1],inactive
CCCCc1nc2cc(C=CC(=O)NO)ccc2n1CCN(CC)CC,outcome,[1],inactive
same,Potency,[2],inactive
same,Potency,[3],12 µM (active)
C#Cc1cccc(Nc2ncnc3cc(OC)c(OCCCCCCC(=O)NO)cc23)c1,outcome,[1],inactive
same,Potency,[2],inactive
same,Potency,[3],4.77 µM (active)
same,Potency,[4],10.7 µM (active)
same,Potency,[5],31.2 µM (active)
same,Potency,[6],515 nM (active) and 590 nM (active)
same,Potency,[7],230 nM (active) and 296 nM (active)
CC=C1NC(=O)[C@H]2CSSCCC=C[C@H](CC(=O)N[C@H](C(C)C)C(=O)N2)OC(=O)[C@H](C(C)C)NC1=O,outcome,[1],inactive
same,Potency,[2],inactive
Cc1nc2ccc(CN(C)c3ccc(C(=O)N[C@@H](CCC(=O)O)C(=O)O)s3)cc2c(=O)[nH]1,outcome,[1],inactive
same,Potency,[2],inactive
same,Potency,[11],inactive
same,Potency,[3],inactive
same,Potency,[4],inactive
same,Potency,[6],53.1 nM (active) and 33.2 nM (active)
same,Potency,[7],59.6 nM (active) and 23.5 nM (active)
CCC1=C[C@@H]2CN(C1)Cc1c([nH]c3ccccc13)[C@@](C(=O)OC)(c1cc3c(cc1OC)N(C)[C@@H]1[C@@](O)(C(=O)OC)[C@H](OC(C)=O)[C@]4(CC)C=CCN5CC[C@]31[C@@H]54)C2,outcome,[1],inactive
same,Potency,[2],inactive
CC1(C)OC2=C(C(=O)c3ccccc3C2=O)[C@H](NCc2ccccc2)[C@H]1O,outcome,[1],inactive
same,Potency,[2],inactive
COc1ccc(CC2SC(=O)NC2=O)cc1C(=O)NCc1ccc(C(F)(F)F)cc1 (stereo unspecified),outcome,[1],inactive
same,Potency,[2],inactive
C=C1C(=CC=C2CCCC3(C)[C@@H]([C@H](C)C=CC=CC(O)(CC)CC)CC[C@@H]23)C[C@@H](O)C[C@@H]1O (stereo partly specified),outcome,[1],inactive
same,Potency,[2],inactive
CC1=C(CO)C(=O)O[C@@H]([C@@H](C)[C@H]2CC[C@H]3[C@@H]4C[C@H]5O[C@]56[C@@H](O)C=CC(=O)[C@]6(C)[C@@H]4CC[C@]23C)C1,outcome,[1],inactive
same,Potency,[2],inactive
OCCCNc1cc(-c2ccnc(Nc3cccc(Cl)c3)n2)ccn1,outcome,[1],inactive
same,Potency,[2],inactive
same,Potency,[3],13.5 µM (active)
same,Potency,[4],10.7 µM (active)
same,Potency,[5],22.4 µM (active)
same,Potency,[6],29 nM (active) and 52.5 nM (active)
same,Potency,[7],51.7 nM (active) and 33.2 nM (active)
same,activity,[13],-80.2%
Nc1ccc(S(=O)(=O)Nc2ncccn2)cc1,outcome,[1],inactive
same,Potency,[2],inactive
same,Potency,[3],inactive
same,outcome,[12],inactive
same,Potency,[4],inactive
CCCNC(=O)Nc1ccc(Oc2ncnc3cc(OC)c(OC)cc23)cc1Cl,outcome,[1],inactive
same,Potency,[2],inactive
same,Potency,[3],inactive
same,Potency,[4],inactive
CN(C)CC=CC(=O)Nc1cc2c(Nc3ccc(F)c(Cl)c3)ncnc2cc1O[C@H]1CCOC1,outcome,[1],inactive
same,Potency,[2],inactive
O=C(C=Cc1cccnc1)NCCCCC1CCN(C(=O)c2ccccc2)CC1,outcome,[1],inactive
same,Potency,[2],inactive
